Source: PubChem BioAssay (National Center for Advancing Translational Sciences (NCATS))
VDR inhibitor: vitamin D3 receptor (human) inhibition; Potency, µM, for the others: max response, negative = inhibition, actives largely listed as inhibitors; VDR-SRC2-3 peptide fluorescence polarization, 2 h; 400,000 tested, 0.93% active; AID 504847; further: on the % scale 0 is the no-effect control and ±100 the full control effect
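After 23 nl compound addition and a short centrifugation, plates sat for 2 hours at ambient temperature; polarization of fluorescence then indicated loss of VDR binding to peptide SRC2-3.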
PLK1 PBD block: PLK1 (human) polo-box domain binding inhibition; P53350; Plk1 PBD binding of FITC phosphopeptide, fluorescence polarization; 360,000 tested, 2.8% active; Potency, µM, for inactives: max response, negative = inhibition, usual class: inhibitors; further: series mostly up to about 57 µM; on the % scale 0 is the no-effect control and ±100 the full control effect; nearly all actives have a fitted effect of over 65% in size
HP1b binding inh: inhibitors of HP1-beta chromodomain binding to methylated histone tails; 390,000 tested, 0.56% active; P83916; Potency, µM (series often up to 114 µM), without a hit: at the highest dose activity change, negative = inhibition, most hits filed as inhibitors; AlphaScreen HP1-beta / biotin-H3K9me3 peptide binding; further: nearly all actives have a fitted effect of over 70% in size
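AlphaScreen: HP1-beta (50 nM) preformed 30 min with biotin-H3(1-18)K9me3 peptide (50 nM) in PBS pH 7.4, 0.01% Tween-20. Compound added for 30 min at RT, then streptavidin donor/nickel chelate acceptor beads (10 ug/mL) for 30 min.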
BAZ2B block: BAZ2B (human) inhibition; 360,000 tested, 4.4% active; Q9UIF8; AlphaScreen BAZ2B-H3K14Ac peptide displacement; Potency, µM (doses to about 114 µM), for the others: at the highest dose activity change, negative = inhibition, hits mostly inhibitors; further: on the % scale 0 is the no-effect control and ±100 the full control effect; nearly all actives have a fitted effect of over 60% in size
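Multi-concentration screen (max 110 uM) measuring displacement of acetylated histone H3 peptide from BAZ2B by AlphaScreen, using 50 nM protein, 50 nM peptide and 10 ug/mL streptavidin donor plus Ni-chelate acceptor beads.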
JMJD2A Tudor: blocks the human JMJD2A Tudor domain; O75164; AlphaScreen JMJD2A-Tudor / H3K4me3 peptide binding; Potency, µM (titrated, usually from 114 µM), without a hit: top-dose activity change, negative = inhibition, most hits filed as inhibitors; 390,000 tested, 4.4% active; AID 504339; further: on the % scale 0 is the no-effect control and ±100 the full control effect; nearly all actives have a fitted effect of over 50% in size
G9a inh: inhibitors of human histone lysine methyltransferase G9a; Q96KQ7; G9a H3K9 monomethylation, AlphaScreen, 2 h; Potency, µM (doses to about 102 µM), inactives show top-dose activity, negative = inhibition, hits mostly inhibitors; 350,000 tested, 8.8% active; AID 504332; further: on the % scale 0 is the no-effect control and ±100 the full control effect; nearly all actives have a fitted effect of over 75% in size
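Using a bead-based AlphaScreen, monomethylated H3K9 product from 2 h room-temperature reactions (G9a 20 nM, peptide 500 nM, SAM 20 uM) was detected with 0.5 ug/mL rabbit anti-H3K9me1 antibody.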
* marks the source's active call; other numbers are inactive results; ? = inconclusive; / = no result given; [ ] = another dose, or the depositor's remark. This is a sample that favours compounds with a hit; in the whole collection about 11% have one here. The call rests on the fitted dose curve; in most records, active means well fitted curve in the direction sought with a large enough effect; inconclusive means small, poorly fitted or top-dose-only effect, or another doubt; inactive means no such curve, though single readings can be large; an effect the other way counts as inactive or inconclusive. Potency means the concentration at half of the fitted maximal effect.

SMILES	VDR inhibitor	PLK1 PBD block	HP1b binding inh	BAZ2B block	JMJD2A Tudor	G9a inh
COC(=O)[C@@]1(Cc2ccc(F)cc2)[C@H]2c3cc(C(=O)N(C)C)n(Cc4ccccn4)c3C[C@H]2CN1C(=O)c1ccccc1	-6.5%	-9.9%	17.9%	?	-35.2%	?
Cc1ccc2[nH]c(=O)c(CN(C)C(=O)c3cccs3)cc2c1	-12.5%	29.9µM*	?	15.2%	-18.0%[11.4 µM]	2.9%
CCCCn1c(N)c(N(CCOC)C(=O)c2ccco2)c(=O)[nH]c1=O	0.8%	-3.9%	30.2%	-0.9%	-15.9%	?
C=CCSc1nnc(C)c(/C=C/Nc2ccc(Cl)cc2)n1	-1.4%	?	-8.6%	-20.9%	39.8µM*	?
N#C/C(=C\c1cccs1)C(=O)c1ccccc1Cl	35.5µM*	1.5µM*	30.5%	?	-15.4%	39.8µM*
O=C1C2C3C=CC(C3)C2C(=O)N1c1cccc2ccccc12 (stereo not drawn)	12.7%	5.1%	27.0%	2.2%	-10.3%	-4.9%
O=C(Oc1ccccc1Cl)c1ccc2c(=O)n3c(nc2c1)CCC3	7.1%	-7.0%	20.0%	-3.3%	-17.6%	?
Cc1csc(Nc2ccccc2C(F)(F)F)n1	10.8%	0.0%	6.5%	?	1.0%	24.0%[0.0925 µM]
O=C(NCC(=O)N1CCN(C(=O)c2ccco2)CC1)c1ccc(Br)cc1	-24.6%	21.2µM*	-12.3%[57 µM]	4.3%	-22.1%	/
Cc1ccc2cc(CN(Cc3ccc(F)cc3)Cc3nnnn3C3CCCC3)c(=O)[nH]c2c1	4.4%	-1.4%	14.5%	3.4%	-31.4%	14.1µM*
C[C@@H]1CN([C@@H](C)CO)S(=O)(=O)c2ccc(C#CC(C)(C)O)cc2O[C@H]1CN(C)C(=O)C1CCCCC1	/	-6.4%	/	/	/	/
O=S(=O)(NC(=S)c1ccccc1)c1ccc(F)cc1	?	?	-4.9%	-6.7%	-18.5%	79.4µM*
O=C(Nc1ccnn1C1CCN(C2CCCCC2)CC1)c1cccc(F)c1	4.0%	-18.2%	36.8%	10.3%	25.1µM*	/
CSc1nc2sc3c(c2c(=O)n1-c1ccc(C)c(Cl)c1)CCN(C(C)=O)C3	-13.3%	/	30.9%	79.4µM*	-32.4%	-24.2%[59 µM]
CCNC(=O)C1CCCN(C(=O)c2cccc(C#N)c2)CC1 (stereo not drawn)	/	1.1%	/	/	/	/
COc1ccc(/C=C2\SC(=S)N(CCC(=O)Nc3ccc(C(=O)O)cc3)C2=O)cc1	-6.6%	-29.8%	50.1µM*	35.5µM*	-100.7%	20.2%[0.501 µM]
CCOc1ccc(S(=O)(=O)N2CCN(Cc3nc4ccc(C)cc4o3)CC2)cc1	4.9%	/	11.2%	-10.2%	-8.6%	18.0%[59 µM]
COc1ccc(NC(=O)Nc2ccon2)c(OC)c1	-15.1%	-3.0%	31.5%	-8.9%	1.3%	23.5%
O=C(CC1Oc2ccc(Cl)cc2NC1=O)NC1CCCCCC1 (stereo not drawn)	-5.0%	-8.2%	47.6%	9.6%	-8.5%	79.4µM*
CC(C)(C)c1ccccc1NC(=O)CN1C(=O)NC2(CCCCCC2)C1=O	2.4%	-7.5%	25.2%	-5.1%	-16.7%	-9.4%[12.7 µM]
Cc1nc(SCC(=O)NCc2ccccc2)c2oc3ccccc3c2n1	1.5%	-8.8%	10.1%	2.0%	-9.9%	-2.9%[59 µM]
C=CCOc1ccc(C2NC(=S)NC3=C2CCc2ccccc23)cc1 (stereo not drawn)	6.5%	?	-0.3%	?	?	22.4µM*
CCCCCc1c2c(cc(O)c1C(=O)O)OC(=O)c1cc(C(=O)CCCC)c(OC)cc1O2	79.4µM*	21.2µM*	4.5%	/	?	/
CCOc1cc(C(=S)N2CCOCC2)cc(Br)c1OS(=O)(=O)c1ccccc1	-7.3%	?	1.1%	-32.4%	-16.2%	28.2µM*
c1ccc(-c2cncnc2)cc1	-2.3%	-12.2%	105.6%	?	-7.9%	-22.3%[0.501 µM]
SMILES	VDR inhibitor	PLK1 PBD block	HP1b binding inh	BAZ2B block	JMJD2A Tudor	G9a inh
NC(=O)[C@H]1CCCN1C(=O)[C@H](Cc1cnc[nH]1)NC(=O)[C@@H]1CCC(=O)N1	-15.9%	/	/	/	/	/
Cc1[nH]n(C(N)=S)c(=O)c1N=Nc1cc(-c2ccc(Br)cc2)[nH]n1	-2.9%	?	?	/	?	-48.5%
COC(=O)CCCCCN1C(=O)/C(=C\c2ccncc2)SC1=S	79.4µM*	-24.5%	?	25.1µM*	44.7µM*	10µM*
Cc1ccc(NC(=O)CN2C(=O)S/C(=C/c3ccc(-c4cc(C(=O)O)ccc4C)o3)C2=O)cc1C	8.2%	?	-67.8%	11.2µM*	11.2µM*	3.55µM*
C=CCn1c(SCc2cccc(C#N)c2)nnc1-c1ccccc1O	-25.8%	26.7µM*	19.5%	5.5%	?	8.3%[59 µM]
CCOC(=O)C1=C(CC)Nc2ccccc2N/C1=N\S(=O)(=O)c1cc(Br)ccc1Br	-4.5%	21.2µM*	-13.2%	?	?	0.6%[59 µM]
CC1(C(=O)NCc2ccccc2)CN(S(C)(=O)=O)CC(=O)N1Cc1cccc(C(F)(F)F)c1 (stereo not drawn)	/	-16.7%	/	/	/	/
O=C(O)C1Cc2ccccc2CN1C(=O)c1ccccc1 (stereo not drawn)	5.7%	-6.6%	22.1%	-0.2%	-28.9%	?
Cc1ccc(C)c(S(=O)(=O)Nc2nc3ccc(S(N)(=O)=O)cc3s2)c1	-14.6%	?	-15.5%	7.9%	50.1µM*	10µM*
C(=N\Nc1nc2ccccc2[nH]1)/c1c[nH]c2ccccc12	2.1%	-12.5%	?	44.7µM*	44.7µM*	3.7%[59 µM]
COc1ccc(C(=O)Nc2nc(-c3cccs3)cs2)cc1	4.1%	-1.7%	17.2%	-37.0%	-28.4%	-28.1%[59 µM]
CC(C)OC(=O)c1cn(Cc2c(F)cccc2F)c2sc(-c3ccc(NC(=O)C(C)C)cc3)c(CN(C)Cc3ccccc3)c2c1=O	-3.4%	/	/	/	/	/
COc1ccc(OC)c(-n2c3c(cc(-c4nc(-c5ccc(Cl)cc5)cs4)c2=O)C(=O)CC(C)(C)C3)c1	-15.6%	/	65.0%	9.3%	27.6%	8.0%[59 µM]
O=C(Nc1ccc2nc3n(c(=O)c2c1)CCCCC3)C(=O)Nc1ccccc1F	-3.2%	/	47.6%	-1.9%	-13.4%	5.3%[59 µM]
CCOc1ccc(-c2nnc(SCC(=O)Nc3cccc(C#N)c3)o2)cc1	-1.5%	/	23.1%	-14.5%	?	-36.9%[59 µM]
CCCCCCCCCCOC(=O)C[N+](C)(C)C/C=C(/C)Cl	-25.0%	29.9µM*	8.0%	-3.6%	-13.4%	8.8%[59 µM]
CC1(C)CC(=S)Nc2ccccc2S1	?	26.7µM*	?	-7.3%	-32.3%	7.94µM*
CCOc1cccc(C2C(C(=O)c3ccco3)=C(O)C(=O)N2Cc2ccncc2)c1 (stereo not drawn)	-12.0%	0.4%	19.3%	-8.0%	?	35.5µM*
